Assay outcomes as filed in PubChem.
The list is not random: actives were taken first. Their share in the collection is about 2.4%.
ANO1 activ: TMEM16A chloride channel activators or potentiators, primary screen, cell-based, HTS. Anoctamin-1 (Mus musculus), Q8BHY3. HEK293 TMEM16A/YFP-H148Q/I152L, iodide quench fluorescence; hits give low values. B-score at 10 µM. 0.3% of 340,000 active;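 active = fluorescence-ratio B-score plate-corrected deviation score at least 3 library SD below zero, with starting fluorescence score within 5 deviations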;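 note: channel opened by trigger with iodide after compound preincubation; score built on the fluorescence ratio of max minus min over baseline; more negative score means more quench and so TMEM16A activation or potentiation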
Target sequence (Q8BHY3 whole entry, looked up): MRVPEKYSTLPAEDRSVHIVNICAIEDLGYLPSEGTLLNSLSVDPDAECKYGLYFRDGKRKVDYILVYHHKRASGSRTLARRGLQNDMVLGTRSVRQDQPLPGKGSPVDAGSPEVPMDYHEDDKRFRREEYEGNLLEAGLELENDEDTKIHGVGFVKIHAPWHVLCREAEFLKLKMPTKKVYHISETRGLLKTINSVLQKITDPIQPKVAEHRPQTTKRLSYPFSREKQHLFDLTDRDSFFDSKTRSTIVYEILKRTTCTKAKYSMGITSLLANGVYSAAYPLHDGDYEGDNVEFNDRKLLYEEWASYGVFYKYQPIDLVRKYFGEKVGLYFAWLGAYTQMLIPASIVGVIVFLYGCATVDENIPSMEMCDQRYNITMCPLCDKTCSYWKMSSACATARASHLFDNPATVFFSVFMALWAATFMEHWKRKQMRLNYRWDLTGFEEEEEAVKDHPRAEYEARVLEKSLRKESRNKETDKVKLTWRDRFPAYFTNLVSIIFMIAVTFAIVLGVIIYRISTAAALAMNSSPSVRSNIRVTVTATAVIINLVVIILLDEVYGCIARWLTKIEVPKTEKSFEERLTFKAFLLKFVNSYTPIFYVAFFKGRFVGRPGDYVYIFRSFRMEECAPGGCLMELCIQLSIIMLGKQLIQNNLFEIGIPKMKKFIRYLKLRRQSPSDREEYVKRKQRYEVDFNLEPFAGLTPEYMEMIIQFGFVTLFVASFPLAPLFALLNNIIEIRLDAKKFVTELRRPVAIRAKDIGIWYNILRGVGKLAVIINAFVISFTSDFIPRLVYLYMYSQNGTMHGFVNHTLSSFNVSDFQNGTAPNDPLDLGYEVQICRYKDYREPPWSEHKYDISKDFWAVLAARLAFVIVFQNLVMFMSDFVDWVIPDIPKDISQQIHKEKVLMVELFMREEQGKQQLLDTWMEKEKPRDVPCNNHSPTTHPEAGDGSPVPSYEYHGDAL
CHT allo act: CHT positive allosteric modulators, primary screen, cell-based, membrane potential dye, choline EC20; CHT-expressing cells; hits give high values; LV-AA mutant CHT in HEK293 cells; 0.49% of 310,000 active; High affinity choline transporter 1 (Homo sapiens), Q9GZV3; B-score at 10 µM;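 active = initial fluorescence not abnormally high and integrated response B-score, plate-corrected, over 3 SD above library mean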
CHT block: inhibitors of human choline transporter CHT. High affinity choline transporter 1 (Homo sapiens), Q9GZV3. CHT-expressing cells, membrane potential dye, choline response; hits give low values. B-score at 10 µM. 0.86% of 310,000 active. AID 488975, 2010;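 active = B-score over 3 SD under the library average, and starting fluorescence ratio not unusually high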;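 note: choline stimulus applied at its EC90 after an EC20 pre-addition; B-score computed on integrated fluorescence ratio after choline addition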
TMEM16A inh: TMEM16A chloride channel inhibitors, primary screen, cell-based, HTS; Anoctamin-1 (Mus musculus), Q8BHY3; HEK293 TMEM16A/YFP iodide influx fluorescence, ionomycin; normalized B-score (activity score, 25-100; higher = stronger inhibition) at 10 µM; 1.2% of 310,000 active; AID 588511, 2011;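 active = ratio plate-corrected score three or more library SD toward inhibition, starting fluorescence score within five deviations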;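 note: score derived from kinetic fluorescence span divided by baseline fluorescence per well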
CHT activ conf: CHT activators, confirmation, cell-based, membrane potential dye, duplicate; AID 504833, 2011; shares compounds with CHT allo act; 91% of 2,500 active; activation, % at 10 µM; CHT-expressing cells, membrane potential dye fluorescence (FDSS); % of choline EC20–EC90 response window; HEK293 expressing CHT LV-AA mutant; choline added at its EC20;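 active = primary screen active, with duplicate mean activation above negative control mean plus 3 SD, cut at about 11% in these data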
HEK293 MP dye: membrane potential response in parental HEK293 cells, counter-screen for CHT activator project, cell-based, membrane potential dye; shares compounds with CHT allo act; membrane potential dye fluorescence (FDSS); measured after EC20 choline addition; ratio readout change at 10 µM, hits read low; 62% of 2,500 active;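 active = duplicate-averaged ratio beyond 3 SD from buffer wells, up or down, though filed actives are nearly all decreases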
An asterisk follows results filed as active; i = inactive; x = no result shown.

SMILES | ANO1 activ | CHT allo act | CHT block | TMEM16A inh | CHT activ conf | HEK293 MP dye
CCOc1ccc(C(C(=O)NC2CCCC2)N(Cc2ccccc2)C(=O)c2nsc(Cl)c2Cl)cc1 (configuration not stated) | i | i | i | i | 1 | i
O=C(CSc1nccn1-c1ccc(F)cc1)NCc1ccc2c(c1)OCO2 | i | i | i | i | x | x
O=C(N/N=C/c1ccc(O)cc1)c1cc[n+](Cc2ccccc2)cc1 | i | i | i | i | 37* | -29*
CN1CCN(c2nc3c(c(=O)[nH]c(=O)n3C)n2CCCSc2ncccn2)CC1 | i | 7.7* | i | i | 46* | -54*
Cc1ccc(N(CC(=O)N/N=C/c2cc(C)n(-c3ccccc3)c2C)S(C)(=O)=O)c(C)c1 | i | i | i | i | 24* | i
CC1CCN(S(=O)(=O)c2ccc3c(ccn3CCC(=O)N3CCCCC3)c2)CC1 | i | i | i | i | x | x
CCOc1ccc(CCNC(=O)COC(=O)Cc2ccc(F)cc2)cc1OCC | i | i | i | i | x | x
Cc1cc(N2CCC(N(C)C3CCCC3)CC2)nc2cc(O)ccc12 | i | 12* | i | i | 31* | -73*
CCCCCN1C2=NCCN2c2ccccc21 | i | i | i | i | 34* | -31*
O=C1c2ccc(-c3ccc(Cl)c(C(F)(F)F)c3)cc2S(=O)(=O)c2cccc(C(=O)N3CCN(c4ncc(Br)cn4)CC3)c21 | i | x | x | x | x | x
COc1nnc(-c2ccc(N3CCOCC3)c(NC(=O)C3CCCCC3)c2)c2ccccc12 | i | i | i | i | 7 | i
O=C(O)COc1cccc(NC(=O)c2ccccc2)c1 | i | i | i | i | x | x
COc1ccccc1N1CCN(c2cc(N3CCCC3)nc(C)n2)CC1 | i | 7.5* | i | i | 54* | -48*
CN1CCc2c(sc3nc(SCC(N)=O)n(-c4ccc(Cl)cc4)c(=O)c23)C1 | i | 6.8* | i | i | 46* | -34*
O=C(CNS(=O)(=O)c1c(F)cc(F)cc1Br)OCC(=O)N1CCCC1=O | i | i | i | i | x | x
CCn1c(/C=N/Nc2ccc(C(=O)O)cc2)nc2ccccc21 | i | 6.3* | i | i | 44* | -35*
NC(=O)CSc1ccc(S(=O)(=O)N2CCCCC2)cn1 | i | x | x | x | x | x
CCc1ccc(OCC(=O)N/N=C/c2cc([N+](=O)[O-])ccc2N2CCOCC2)cc1 | i | i | i | i | 23* | i
CCN1CCCC(Sc2nc3c([nH]2)c(=S)n(C)c(=O)n3C)C1 (configuration not stated) | i | i | i | i | 29* | -26*
COc1ccc(OC)c2c(C)cc(N3CCCN(C)CC3)nc12 | i | 8* | i | i | 46* | -74*
Cc1cc[n+](-c2[nH]c(=O)sc2/C=N/N=C(\[O-])c2ccncc2)cc1C | i | i | i | i | x | x
O=C(C1CCN(Cc2ccc(F)cc2)CC1)N(CCc1ccccc1)Cc1ccccc1 | i | 6.8* | i | i | 29* | i
COc1ccc(C(=O)Nc2ccc(CN3CCCCC3)cc2)cc1 | i | i | i | i | x | x
COc1cccc(Oc2cn[nH]c2-c2ccc(O)cc2O)c1 | i | i | i | i | x | x
Clc1cccc(C[n+]2cc(-c3ccccc3)n3c2CCC3)c1 | i | 8.8* | i | i | 67* | -43*
SMILES | ANO1 activ | CHT allo act | CHT block | TMEM16A inh | CHT activ conf | HEK293 MP dye
Cn1c(SCc2ccc(Br)cc2)nnc1-c1ccccn1 | i | i | i | i | x | x
CSc1nc(SCC(=O)NCC2CCCO2)c2c3c(sc2n1)CN(C)CC3 (configuration not stated) | i | 6.5* | i | i | 36* | -50*
O=C(NCc1ccc2c(c1)OCO2)c1cc([N+](=O)[O-])ccc1N1CCCCC1 | i | 9.2* | i | i | 51* | i
Cc1sc2ncnc(SCc3ccco3)c2c1C | i | i | i | i | x | x
COc1ccc(N2CCN(c3oc(COc4ccc(Cl)cc4)nc3C#N)CC2)cc1 | i | 8* | i | i | 36* | i
CCOC(=O)c1sc2nccc(N(C)C)c2c1N=CNOCc1ccccc1 | i | i | i | i | x | x
Cn1c(N=Nc2ccccc2)nc2ccccc21 | i | 6.4* | i | i | 29* | -53*
CCOC(=O)c1cc(C(=O)Nc2cccc(C)c2)nn1C | i | i | i | i | x | x
CCOC(=O)c1cnc2c(OC)cccc2c1N1CCN(c2ccccc2OC)CC1 | i | i | i | i | x | x
COCCN1Cc2cccc(C(=O)Nc3cccnc3)c2C1=O | i | 6.5* | i | i | 40* | -41*
CCCCCCn1c(CN2CCN(CCO)CC2)nc2c1c(=O)n(C)c(=O)n2C | i | 8.1* | i | i | 60* | -56*
O=C(c1ccccc1)c1cc([N+](=O)[O-])ccc1N1CCOCC1 | i | i | i | i | 57* | i
CN1CCc2c(sc3nc(SCC(N)=O)n(-c4ccccc4)c(=O)c23)C1 | i | i | i | i | 40* | -34*
COCCCn1c(=S)[nH]c2ccc(N3CCOCC3)cc2c1=O | i | i | i | i | x | x
CCOC(=O)c1cnc(SCC(=O)OCC(=O)NC2CCS(=O)(=O)C2)nc1N (configuration not stated) | i | i | i | i | x | x
COc1cccc2c(=O)c3c(cnn3C)n(C)c12 | i | 10* | i | i | 51* | -55*
CCCCOc1ccccc1C1CC(=O)NC2=C1C(=O)CCC2 (configuration not stated) | i | 11* | i | i | 73* | i
COc1ccc(-c2cn3c(n2)CCC3)cc1 | i | 7.4* | i | i | 51* | -47*
CC(=O)CSc1ncnc2c1cnn2-c1ccccc1 | i | i | i | i | x | x
O=C1CN(C(=O)c2c(F)cccc2F)C(c2ccccc2)c2cc(Br)ccc2N1 (configuration not stated) | i | i | i | i | 14* | i
